Bioassay records as filed in PubChem.
Anthrax LF inh2: inhibitors of Bacillus anthracis lethal factor protease; multiplex microsphere protease cleavage assay, LF; inhibition, % at 10 µM; actives 0.12% (n = 360,000); in the data active = inhibition above about 30%; inconclusive = no clear call, values can overlap the other calls
Target sequence (P15917 whole entry, looked up): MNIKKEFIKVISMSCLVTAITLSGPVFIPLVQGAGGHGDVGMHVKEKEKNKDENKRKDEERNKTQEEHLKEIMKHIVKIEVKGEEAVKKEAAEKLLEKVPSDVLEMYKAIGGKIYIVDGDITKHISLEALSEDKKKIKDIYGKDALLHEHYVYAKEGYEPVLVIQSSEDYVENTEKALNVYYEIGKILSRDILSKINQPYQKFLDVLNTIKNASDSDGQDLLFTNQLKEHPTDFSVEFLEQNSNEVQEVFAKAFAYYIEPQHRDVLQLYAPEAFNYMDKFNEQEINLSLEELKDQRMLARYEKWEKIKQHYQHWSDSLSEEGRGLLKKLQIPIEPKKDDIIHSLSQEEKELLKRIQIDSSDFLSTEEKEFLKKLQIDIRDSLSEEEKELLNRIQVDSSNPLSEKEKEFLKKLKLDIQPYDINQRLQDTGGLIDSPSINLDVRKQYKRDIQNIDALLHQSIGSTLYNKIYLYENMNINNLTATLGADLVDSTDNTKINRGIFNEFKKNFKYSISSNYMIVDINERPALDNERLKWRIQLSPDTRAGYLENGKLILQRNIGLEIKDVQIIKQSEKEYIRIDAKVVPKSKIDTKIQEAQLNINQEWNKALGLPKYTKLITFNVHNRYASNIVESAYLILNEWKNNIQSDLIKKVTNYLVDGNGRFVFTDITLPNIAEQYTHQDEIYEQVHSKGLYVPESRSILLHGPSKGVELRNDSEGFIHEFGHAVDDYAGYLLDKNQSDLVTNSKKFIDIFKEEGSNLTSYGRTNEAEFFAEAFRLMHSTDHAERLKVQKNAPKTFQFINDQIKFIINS
Bead autofluor: compound fluorescence in toxin protease inhibitor counterscreen; compound autofluorescence counterscreen, microsphere flow cytometry; active compounds read high; fluorescence intensity (concentration not given with the values); actives 3.1% (n = 360,000); in the data active = fluorescence intensity above about 16000; inconclusive = no clear call, values can overlap the other calls
CCHF vOTU inh-1: CCHFV vOTU protease inhibition; Pep-AMC fluorescence; actives 0.55% (n = 370,000); inhibition, % at 11.5 µM; in the data active = inhibition above about 30%
BoNT-F LC inh: blocks Botulinum neurotoxin F light chain protease. Multiplex microsphere protease cleavage assay, flow cytometry. inhibition, % at 10 µM. actives 0.22% (n = 360,000). AID 588497; in the data active = inhibition above about 35%, passing the limit was not always enough; inconclusive = no clear call, values can overlap the other calls
BoNT-A LC inh2: blocks Botulinum neurotoxin A light chain protease; multiplex microsphere protease substrate cleavage, flow cytometry; inhibition, % at 10 µM; actives 0.17% (n = 360,000); AID 588499; in the data active = inhibition above about 30%; inconclusive = no clear call, values can overlap the other calls
3CLpro inhibitor: SARS-CoV 3CLpro protease inhibition; P0C6X7; recombinant SARS-CoV 3CLpro, quenched FRET peptide cleavage; inhibition, % at 6 µM; actives 0.14% (n = 290,000); AID 1706; in the data active = inhibition above about 12%
BoNTA LC inh 2: blocks botulinum neurotoxin A light chain protease; shares compounds with BoNT-A LC inh2; multiplex microsphere protease cleavage assay, flow cytometry; inhibition, % at 10 µM; actives 10% (n = 150); AID 602325; in the data active = inhibition above about 24%
LF protease CP2: Bacillus anthracis lethal factor protease inhibition | shares compounds with BoNT-A LC inh2 | multiplex microsphere protease cleavage assay | inhibition, % at 10 µM | actives 7% (n = 150) | AID 602327
BoNT-F LC CP2: BoNT/F light chain protease inhibition; actives 7% (n = 150); multiplex microsphere protease cleavage assay, flow cytometry; shares compounds with BoNT-A LC inh2; inhibition, % at 10 µM; AID 602336
CCHF vOTU inh-2: confirmation of CCHF virus vOTU protease inhibitors | Recombinant CCHFV vOTU, Pep-AMC fluorescence | shares compounds with CCHF vOTU inh-1 | AID 686976 | inhibition, % at 11.5 µM | actives 17% (n = 1,900); in the data active = inhibition above about 30%
A number is an active result; n = inactive; u = inconclusive; x = no result shown. Most compounds without a hit are left out; they make up all but 3.9% or so of the library. Rule as the data show it, unless noted: active = inhibition above about 25%; inactive = the rest.

SMILES | Anthrax LF inh2 | Bead autofluor | CCHF vOTU inh-1 | BoNT-F LC inh | BoNT-A LC inh2 | 3CLpro inhibitor | CCHF vOTU inh-2 | others
CCCCCCn1c(=O)n2n(c1=O)[C@@H]1CN(S(=O)(=O)c3ccc(C)cc3)C[C@]1(O)[C@@H](OC(=O)NCc1ccc(OC)c(OC)c1)C2 | n | n | 43 | n | n | x | n
CC(=O)Nc1ccc(S(=O)(=O)NCc2ccc3c(c2)cc(C)n3C)cc1 | n | n | n | n | 72 | n | x | BoNTA LC inh 2=n;LF protease CP2=n;BoNT-F LC CP2=n
CNCCCOc1ccc(C)cc1Br | n | 20475 | 29.7 | n | u | n | n
O=C(CN1CCN(C(=O)c2ccc(OCc3cn4ccccc4n3)cc2)CC1)Nc1cccc(F)c1 | n | n | n | n | n | x | x
Cc1ccc(S(=O)(=O)CCNC(=O)Cc2ccc(Cl)cc2)cc1 | n | n | n | n | n | n | x
Cn1c2ccccc2c2cc(/C=C(\NC(=O)c3ccccc3)C(=O)O)ccc21 | n | n | 30 | n | n | n | n
Cc1cc2ccccc2n1CCNC(=O)C(C)Oc1ccccc1 (stereo not drawn) | n | n | n | n | 78.8 | n | x | BoNTA LC inh 2=n;LF protease CP2=n;BoNT-F LC CP2=n
Cc1ccccc1C(=O)NNC(=O)Cc1ccccc1 | n | n | n | n | n | n | x
CC(C)Cc1ccc(C(C)C(=O)OCC(=O)c2c[nH]c3ccccc23)cc1 (stereo not drawn) | n | n | n | n | n | n | x | BoNTA LC inh 2=n;LF protease CP2=n;BoNT-F LC CP2=n
Cc1cc2cc(CNC(=O)Nc3cccc(Cl)c3)ccc2n1C | n | n | n | n | 48.4 | n | x | BoNTA LC inh 2=n;LF protease CP2=n;BoNT-F LC CP2=n
CC1(c2ccc3ccccc3c2)NC(=O)N(CC(=O)NCc2cccs2)C1=O (stereo not drawn) | n | n | n | n | n | n | x
O=C(NC1CCc2ccccc21)c1cc(COc2ccc(F)cc2F)on1 (stereo not drawn) | n | n | 35.1 | n | n | n | n
Cc1cc(C)cc([C@H]2C[C@]34CN(C(=O)OC(C)(C)C)S(=O)(=O)[C@H]3C[C@H]2O4)c1 | x | x | n | x | x | x | x
CC(C)CC1NC(=O)c2ccc(Cl)cc2-n2c1nc1ccc(Cl)cc1c2=O (stereo not drawn) | x | x | n | x | x | x | x
CC1(C)CC(=O)C2=C(C1)OC(N)=C(C#N)C21CCN(Cc2ccccc2)CC1 | n | n | n | n | n | n | x
O=C(N/N=C/c1ccc([N+](=O)[O-])o1)C1CC1 | n | n | 32 | n | n | n | n
O=C(CCS(=O)(=O)c1ccc(Cl)cc1)N1CCN(c2ccc(F)cc2)CC1 | x | x | n | x | x | x | x
COc1ccccc1-c1cc(C(=O)NCCc2ccccc2)no1 | n | n | n | n | n | n | x
C=CCN1C(C(=O)OC)CN(Cc2cn(Cc3ccc(Cl)cc3)nn2)CCS1(=O)=O (stereo not drawn) | x | x | n | x | x | x | x
O=C(Nc1ccnn1C1CCN(C(=O)c2cnsn2)CC1)c1cccc(F)c1 | n | n | n | n | n | n | x
COc1cc(N(C)C)ccc1C=c1c2ccccc2n2c1cc(-c1ccccc1)[n+]2C | n | n | 34 | n | 56 | x | n | BoNTA LC inh 2=30;LF protease CP2=n;BoNT-F LC CP2=n
COc1cccc(C(c2c(C)[nH]n(-c3ccccc3)c2=O)c2c(C)[nH]n(-c3ccccc3)c2=O)c1O | n | n | 99 | n | n | x | n
O=C(Nc1cccc(F)c1)c1ccc(Br)o1 | n | n | n | n | n | n | x
CN(CC(=O)Nc1c(Cl)cccc1Cl)CC(=O)N1CCc2ccccc21 | n | n | n | n | n | x | x
COC(=O)[C@]12C[C@H](CC(=O)NCc3cccc(C(F)(F)F)c3)C(=O)N(Cc3ccc(Cl)cc3Cl)C1=C[C@H](C1CCCC1)O[C@@H]2C | x | x | 32 | x | x | x | n
SMILES | Anthrax LF inh2 | Bead autofluor | CCHF vOTU inh-1 | BoNT-F LC inh | BoNT-A LC inh2 | 3CLpro inhibitor | CCHF vOTU inh-2 | others
COc1cc(C)c(CN2CCC(n3nccc3NC(=O)C3CC3)CC2)cc1C | n | n | n | n | n | n | x
COC(=O)c1ccc(NC(=O)CNCc2ccncc2)cc1 | n | n | 32 | n | n | n | n
Cc1ccc(S(=O)(=O)N2C(c3ccc(Cl)c(Cl)c3)CC=C(C(=O)O)C2c2cccc(Cl)c2)cc1 (stereo not drawn) | x | x | n | x | x | x | x
O=C1Cc2cc(CCN3CCN(c4nsc5ccccc45)CC3)c(Cl)cc2N1 | x | x | x | x | x | n | x
COc1cc(/C=N/n2c(C3CCCCC3)n[nH]c2=S)ccc1O | n | n | 31 | n | n | n | n
COc1ccccc1N(C)S(=O)(=O)c1ccc(C(=O)Nc2cccc(S(=O)(=O)N3CCOCC3)c2)cc1 | n | n | 34.9 | n | n | x | n
CCN(Cc1ccccc1)C(=O)C1C2C=CC3(CN(Cc4ccccc4)C(=O)C13)O2 (stereo not drawn) | x | x | n | x | x | x | x
COc1cc(NCCCC(C)N)c2ncccc2c1 (stereo not drawn) | n | n | 65 | n | n | n | 108
COc1ccc2[nH]c(C(=O)NCc3ccccc3)cc2c1 | n | n | n | n | n | n | x
O=C1CCC(=O)N1c1ccc(S(=O)(=O)Nc2ccc(Br)cc2)cc1 | n | n | n | n | n | n | x
O=S(=O)(CC1NCc2cc(F)ccc21)NCCc1ccccc1 (stereo not drawn) | x | x | n | x | x | x | x
Nn1c(SCC(=O)NCC2CCCO2)nnc1-c1cc(Cl)ccc1Cl (stereo not drawn) | n | n | n | n | n | x | x
O=C(COC(=O)c1ccc(O)cc1O)Nc1nnc(-c2ccccc2)o1 | u | u | n | u | n | x | x
Cc1cc2ccccc2n1CCNC(=O)c1ccc(S(=O)(=O)N2CCCCC2)cc1 | n | n | n | n | 59.1 | n | x | BoNTA LC inh 2=53.4;LF protease CP2=n;BoNT-F LC CP2=n
Cc1cc2cc(CNC(=O)c3ccc(S(=O)(=O)N4CCOCC4)cc3)ccc2n1C | n | n | n | n | 80.7 | n | x | BoNTA LC inh 2=n;LF protease CP2=n;BoNT-F LC CP2=n
O=C(c1cccs1)N1C[C@H](O)[C@@H](n2cc(C3CC3)nn2)C[C@@H]1c1ccccc1 | n | n | 30 | n | n | x | n
Cc1cc2cc(CNS(=O)(=O)c3ccc4ccccc4c3)ccc2n1C | n | n | n | n | 47 | n | x | BoNTA LC inh 2=n;LF protease CP2=n;BoNT-F LC CP2=n
Nc1cccc2cc(S(=O)(=O)O)ccc12 | n | n | 32.3 | n | n | x | 37.1
CC(=O)c1ccccc1OC(=O)COc1ccc(Cl)cc1C | x | x | n | x | x | n | x
Cc1ccc2cc(-c3noc(C4CCCCC4)n3)c(=O)[nH]c2c1 | n | n | n | n | n | n | x
